Experimental data: the antibiotic and cytotoxicity screens of Wong et al. (2023)
Among all 39,000 compounds or so, about 1,500 (3.8%) were called active. For the sample, actives were picked, then their nearest neighbours and some compounds at random.

Test system: HSkMC (human skeletal muscle cells)
Assay: cytotoxicity call (relative viability < 0.9)
Conditions: 10 µM

Compound | cytotoxicity call
COc1ccc2c3c(n(c2c1)C)[C@H](CO)N(C[C@]13CCN(CC1)C(=O)CN1CCOCC1)C(=O)Nc1ccc(cc1)F | inactive
Cc1ccsc1[C@@H](O)CN | inactive
CC1=CC[C@H](C(C)(C)O)CC1 | inactive
CC(=O)NCC(=O)N1CCC2(CC1)CN(c1cnn(C)c1)C(=O)CO2 | inactive
C[C@H]1CN([C@@H](C)CO)S(=O)(=O)c2ccc(C#CC(C)(C)O)cc2O[C@H]1CN(C)C(=O)C1CCCCC1 | inactive
Cc1ccc(S(=O)(=O)Nc2ccc3c(c2)C(=O)N([C@@H](C)CO)C[C@@H](C)[C@H](CN(C)CC2CCCCC2)OCCCC[C@H](C)O3)cc1 | inactive
COc1cccc(C#Cc2cnc3c(c2)C(=O)N([C@@H](C)CO)C[C@H](C)[C@@H](CN(C)C(=O)C2CCC2)O3)c1 | inactive
Cc1noc(C)c1NC(=O)Nc1ccc2c(c1)C(=O)N([C@@H](C)CO)C[C@H](C)[C@@H](CN(C)Cc1ccc(C(=O)Nc3ccccc3N)cc1)O2 | inactive
COc1ccc2c3c([nH]c2c1)[C@H](CO)N(C[C@]13CCN(CC1)Cc1ccccc1OC)C(=O)Nc1ccc(cc1)F | inactive
O=C1OC2(c3ccccc31)c1cc(I)c(O)c(I)c1Oc1c2cc(I)c(O)c1I | active
OC[C@H]1CC[C@@H]2O[C@H](CCc3ccc(C#Cc4ccccc4)cc3)[C@@H](n3cc(-c4ccccc4)nn3)C[C@@H]2O1 | inactive
C[C@@H]1CN([C@@H](C)CO)C(=O)Cc2cc(NC(=O)Cc3cn(C)c4ccccc34)ccc2O[C@H]1CN(C)C(=O)Nc1cccc2ccccc12 | inactive
C=CCN1C(=O)[C@@]2(O[C@@H](CCO)[C@H]([Si](C)(C)c3ccc(OC)cc3)[C@H]2C)c2cc(N(C=O)c3ccccc3)ccc21 | active
C[C@@H]1CN([C@H](C)CO)C(=O)CCCn2cc(nn2)CO[C@H]1CN(C)C(=O)Nc1ccc(N2CCN(C)CC2)cc1 | inactive
C[C@H](O)C#Cc1cnc2c(c1)C(=O)N([C@@H](C)CO)C[C@H](C)[C@H](CN(C)C(=O)CN1CCOCC1)O2 | inactive
C[C@H](CO)N1C[C@H](C)[C@H](CN(C)Cc2ccc(-c3ccccc3)cc2)Oc2ccc(NC(=O)Nc3ccccc3)cc2C1=O | inactive
Cc1ccc(S(=O)(=O)N(C)C[C@@H]2Oc3ccc(NC(=O)Nc4ccc(C(F)(F)F)cc4)cc3C(=O)N([C@@H](C)CO)C[C@H]2C)cc1 | inactive
C[C@@H]1CN([C@H](C)CO)C(=O)c2cc(NS(=O)(=O)c3ccc(Cl)cc3)ccc2O[C@@H](C)CCCCO[C@H]1CN(C)C(=O)C1CCCCC1 | inactive
C[C@H](CO)N1C[C@H](C)[C@H](CN(C)S(=O)(=O)c2ccccc2)Oc2ccc(NS(=O)(=O)c3ccccc3)cc2CC1=O | inactive
COc1ccc(C#Cc2cnc3c(c2)C(=O)N([C@H](C)CO)C[C@H](C)[C@H](CN(C)CC2CCOCC2)O3)cc1 | inactive
CCNc1cc(=N)n(CC)c2n[nH]c(N)c12 | inactive
C[C@@H]1CCCCO[C@@H](CN(C)CC2CCCCC2)[C@H](C)CN([C@H](C)CO)C(=O)c2cc(NC(=O)Nc3ccc(C(F)(F)F)cc3)ccc2O1 | active
CCCCOc1cc(C(=O)NCCN(CC)CC)c2ccccc2n1.Cl | inactive
C[C@@H]1CCCCO[C@H](CN(C)Cc2ccc(Cl)c(Cl)c2)[C@@H](C)CN([C@@H](C)CO)C(=O)c2cc(NC(=O)Nc3ccc(C(F)(F)F)cc3)ccc2O1 | inactive
C[C@H](CO)N1C[C@H](C)[C@@H](CN(C)S(=O)(=O)c2ccc(Oc3ccccc3)cc2)OCc2cn(nn2)CCCC1=O | inactive
O=C(C[C@H]1C[C@H]2c3cc(NS(=O)(=O)c4ccc(F)cc4)ccc3O[C@H]2[C@@H](CO)O1)NCc1ccc(Oc2ccccc2)cc1 | active

Compound | cytotoxicity call
C[C@H]1CN([C@@H](C)CO)C(=O)Cc2cc(NC(=O)Nc3ccc(F)cc3)ccc2O[C@H]1CN(C)Cc1ccc(Oc2ccccc2)cc1 | active
C[C@H](CO)N1C[C@H](C)[C@@H](CN(C)S(=O)(=O)c2ccc(F)cc2)OCCCC[C@H](C)Oc2ccc(NC(=O)c3ccccc3)cc2C1=O | inactive
Cc1ccc(S(=O)(=O)N(C)C[C@H]2OCCCC[C@@H](C)Oc3ccc(NC(=O)Nc4ccc(F)cc4)cc3C(=O)N([C@@H](C)CO)C[C@@H]2C)cc1 | active
CCc1ccc(/C=C2\SC(=O)N(CCCCCCNC(=O)c3ccccc3Nc3ccc([N+](=O)[O-])c4nonc34)C2=O)cc1 | active
CNC[C@H]1OCCCC[C@@H](C)Oc2ccc(NC(=O)Nc3cccc4ccccc34)cc2C(=O)N([C@H](C)CO)C[C@@H]1C | inactive
COC(=O)C(CC#Cc1ccc2c(c1)[C@]1(C(=O)N2)[C@H](c2ccc(OCCO)cc2)N2[C@H](c3ccccc3)[C@H](c3ccccc3)OC(=O)[C@H]2[C@@H]1C(=O)N1CCc2cc(OC)c(OC)cc2C1)C(=O)OC | inactive
C[C@H](CO)N1C[C@H](C)[C@H](CN(C)C(=O)Nc2ccccc2)OCc2ccccc2-c2c(n(C)c3ccccc23)C1=O | inactive
C[C@H](CO)N1C[C@H](C)[C@@H](CN(C)Cc2ccc(Oc3ccccc3)cc2)Oc2ccc(NC(=O)Nc3ccc(F)cc3)cc2CC1=O | inactive
COc1cccc(NC(=O)N(C)C[C@H]2Oc3cc(C#Cc4ccncc4)ccc3S(=O)(=O)N([C@H](C)CO)C[C@@H]2C)c1 | inactive
COc1ccc2c3c(n(c2c1)C)[C@H](CO)N(C[C@]13CCN(CC1)C(=O)c1ccccn1)C(=O)c1ccccn1 | inactive
C[C@@H]1CN([C@H](C)CO)C(=O)Cc2cc(NC(=O)CCCCCC(=O)Nc3ccccc3N)ccc2O[C@@H]1CN(C)Cc1ccc(-c2ccccc2)cc1 | active
Cc1noc(C)c1NC(=O)Nc1ccc2c(c1)C(=O)N([C@H](C)CO)C[C@H](C)[C@H](CN(C)Cc1ccc3c(c1)OCO3)OCCCC[C@H](C)O2 | inactive
C[C@@H]1CCCCO[C@H](CN(C)S(=O)(=O)c2ccc(Cl)cc2)[C@@H](C)CN([C@H](C)CO)C(=O)c2cc(NC(=O)Nc3ccc4c(c3)OCO4)ccc2O1 | inactive
C[C@@H]1CCCCO[C@@H](CN(C)C(=O)CCC(F)(F)F)[C@@H](C)CN([C@@H](C)CO)C(=O)c2cc(NC(=O)c3ccccc3)ccc2O1 | inactive
C[C@H](CO)N1C[C@H](C)[C@@H](CN(C)C(=O)C2CCC2)Oc2cc(C#Cc3ccncc3)ccc2S1(=O)=O | inactive
C[C@H](CO)N1C[C@H](C)[C@H](CN(C)S(=O)(=O)c2cn(C)cn2)Oc2c(NC(=O)Nc3ccc4c(c3)OCO4)cccc2C1=O | inactive
O=C(C[C@H]1C[C@H]2c3cc(NS(=O)(=O)c4ccc(F)cc4)ccc3O[C@H]2[C@@H](CO)O1)N1CCCCC1 | inactive
C[C@H]1CN([C@@H](C)CO)S(=O)(=O)c2ccc(C#Cc3ccncc3)cc2O[C@H]1CN(C)S(=O)(=O)c1ccc(F)cc1 | inactive
Nc1nc(Cl)nc2c1ncn2[C@@H]1O[C@H](CO)[C@@H](O)[C@H]1O | inactive
CCS(=O)(=O)N[C@H]1C=C[C@@H](CC(=O)NCc2ccc(Cl)cc2)O[C@@H]1CO | inactive
COc1ccc([Si](C)(C)[C@@H]2[C@@H](CCn3cc([C@H](O)c4ccccc4)nn3)O[C@]3(C(=O)N(C)c4c(Br)cc(C)cc43)[C@H]2C)cc1 | active
C[C@@H]1CN([C@@H](C)CO)C(=O)Cc2cc(NC(=O)Nc3ccc(F)cc3)ccc2O[C@@H]1CN(C)Cc1ccc(Cl)c(Cl)c1 | active
Cc1noc(C)c1NC(=O)N(C)C[C@H]1Oc2ccc(NC(=O)CCCN(C)C)cc2C(=O)N([C@@H](C)CO)C[C@H]1C | inactive
C[C@H]1CN([C@@H](C)CO)C(=O)c2ccccc2-c2ccccc2CO[C@H]1CN(C)Cc1ccc(Cl)c(Cl)c1 | active
Cc1c2oc3c(C)ccc(C(=O)N[C@@H]4C(=O)N[C@H](C(C)C)C(=O)N5CCC[C@H]5C(=O)N(C)CC(=O)N(C)[C@@H](C(C)C)C(=O)O[C@@H]4C)c3nc-2c(C(=O)N[C@@H]2C(=O)N[C@H](C(C)C)C(=O)N3CCC[C@H]3C(=O)N(C)CC(=O)N(C)[C@@H](C(C)C)C(=O)O[C@@H]2C)c(N)c1=O | active
COc1ccc(S(=O)(=O)N(C)C[C@@H]2OCc3cn(nn3)CCCC(=O)N([C@H](C)CO)C[C@@H]2C)cc1 | inactive

Compound | cytotoxicity call
Nc1ncn(C2OC(CO)C(O)C2O)c(=O)n1 (centres undefined) | inactive
COc1ccc(S(=O)(=O)Nc2ccccc2CN(C)C/C=C/c2ccc(Cl)cc2)cc1.O=P(=O)OO | inactive
C[C@H](CO)N1C[C@H](C)[C@H](CN(C)CC2CCCCC2)Oc2ccc(NC(=O)Nc3ccc(C(F)(F)F)cc3)cc2CC1=O | active
O=C(Nc1ccc(-c2nc3ccc(NC(=O)c4ccc(Cl)cc4)cc3[nH]2)cc1)c1ccc(Cl)cc1 | active
OC[C@@H]1CC[C@@H]2O[C@H](CCc3ccc(C#CCc4ccccc4)cc3)[C@@H](n3cc(-c4ccccc4)nn3)C[C@@H]2O1 | inactive
COc1ccc(S(=O)(=O)Nc2ccc3c(c2)C(=O)N([C@@H](C)CO)C[C@@H](C)[C@H](CN(C)Cc2ccc(C(F)(F)F)cc2)OCCCC[C@H](C)O3)cc1 | active
CC(=O)NC[C@H]1CN(c2ccc(N3CCN(C(=O)CO)CC3)c(F)c2)C(=O)O1 | inactive
C[C@@H]1CC=CC[C@H](c2ccc3c(c2)OCO3)NC(=O)[C@@H](Cc2ccccc2)N(C)C(=O)c2ccccc2O1 | inactive
C[C@H](CO)N1C[C@H](C)[C@H](CN(C)Cc2ccc(-c3ccccc3)cc2)Oc2ccc(NC(=O)Nc3ccc(F)cc3)cc2CC1=O | active
C[C@H]1CN([C@@H](C)CO)C(=O)c2cc(NC(=O)Nc3ccc(C(F)(F)F)cc3)ccc2O[C@@H]1CN(C)CC1CCCCC1 | inactive
COc1cc(C(=O)NCc2ccc(OCCN(C)C)cc2)cc(OC)c1OC.Cl | inactive
Cc1ccc(S(=O)(=O)Nc2ccc3c(c2)C(=O)N([C@@H](C)CO)C[C@H](C)[C@H](CN(C)Cc2ccc(C(=O)O)cc2)OCCCC[C@@H](C)O3)cc1 | inactive
O=C(C[C@H]1C=C[C@H](NC(=O)CN2CCOCC2)[C@@H](CO)O1)NC1CCCCC1 | inactive
c1ccc(CNc2nn[nH]n2)cc1 | inactive
COc1ccc(CN(C)C[C@H]2Oc3c(NC(=O)c4ccc(-c5nccs5)cc4)cccc3C(=O)N([C@H](C)CO)C[C@@H]2C)cc1 | inactive
C[C@@H]1CN([C@H](C)CO)C(=O)c2cc(NC(=O)c3ccccc3)ccc2O[C@@H](C)CCCCO[C@@H]1CN(C)Cc1ccc(Cl)c(Cl)c1 | inactive
CC(C)NC(=O)N(C)C[C@H]1Oc2ccc(NS(=O)(=O)c3cn(C)cn3)cc2C(=O)N([C@H](C)CO)C[C@@H]1C | inactive
Cc1ccc(S(=O)(=O)N(C)C[C@H]2Oc3ccc(NC(=O)CCCN(C)C)cc3CC(=O)N([C@@H](C)CO)C[C@@H]2C)cc1 | inactive
CN1C(=O)c2cc(NC(=O)C3CCCC3)ccc2OC[C@H]2O[C@@H](CC(=O)NCCc3ccncc3)CC[C@@H]21 | inactive
Nc1cc(Cl)ncn1 | inactive
COc1ccc(S(=O)(=O)Nc2ccc3c(c2)C(=O)N([C@H](C)CO)C[C@@H](C)[C@@H](CN(C)Cc2ccc(Cl)c(Cl)c2)OCCCC[C@H](C)O3)cc1 | active
CCC(=O)Nc1ccc(C)c(C)c1 | inactive
C[C@H](CO)N1C[C@H](C)[C@@H](CN(C)Cc2cccc(C(F)(F)F)c2)OCc2ccccc2-c2c(n(C)c3ccccc23)C1=O | inactive
C=CCn1c(=O)c2cnc(Nc3ccc(N4CCN(C)CC4)cc3)nc2n1-c1cccc(C(C)(C)O)n1 | inactive
Nc1cnc2ncc(N)cc2c1 | inactive
COCC(=O)N1C[C@@H](C)[C@@H](OC)CN(C)C(=O)c2ccc(NC(=O)Nc3cccc(F)c3)cc2OC[C@@H]1C | inactive
